About 7,900 targets were measured; listed, in parts, are those with a hit and a random draw of the rest. About 0.6% of all pairs of compound and target were hits. Unmarked numbers belong to inactive results.

Sequence of UniProt Q9UID3 (Q9UID3 whole entry, looked up): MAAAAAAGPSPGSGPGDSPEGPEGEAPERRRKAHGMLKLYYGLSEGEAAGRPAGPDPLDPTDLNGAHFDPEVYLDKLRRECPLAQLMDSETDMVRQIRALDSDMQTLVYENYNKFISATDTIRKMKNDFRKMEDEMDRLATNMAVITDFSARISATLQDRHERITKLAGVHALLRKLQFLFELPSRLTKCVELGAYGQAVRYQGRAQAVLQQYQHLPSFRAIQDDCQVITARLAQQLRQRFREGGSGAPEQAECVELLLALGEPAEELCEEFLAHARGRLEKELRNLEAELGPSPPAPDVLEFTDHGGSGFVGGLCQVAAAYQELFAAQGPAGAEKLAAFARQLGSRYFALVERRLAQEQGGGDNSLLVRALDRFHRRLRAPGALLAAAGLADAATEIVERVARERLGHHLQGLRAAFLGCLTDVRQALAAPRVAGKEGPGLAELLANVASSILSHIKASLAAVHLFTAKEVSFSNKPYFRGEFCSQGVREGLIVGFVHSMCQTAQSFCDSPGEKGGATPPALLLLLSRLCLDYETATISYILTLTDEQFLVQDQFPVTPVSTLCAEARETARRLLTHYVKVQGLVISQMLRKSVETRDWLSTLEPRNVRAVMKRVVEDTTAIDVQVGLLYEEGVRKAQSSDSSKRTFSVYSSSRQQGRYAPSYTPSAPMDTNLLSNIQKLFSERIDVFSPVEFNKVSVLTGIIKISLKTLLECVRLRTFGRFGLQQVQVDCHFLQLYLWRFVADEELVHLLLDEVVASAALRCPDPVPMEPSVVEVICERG
Sequence of UniProt Q15642 (Q15642 whole entry, looked up): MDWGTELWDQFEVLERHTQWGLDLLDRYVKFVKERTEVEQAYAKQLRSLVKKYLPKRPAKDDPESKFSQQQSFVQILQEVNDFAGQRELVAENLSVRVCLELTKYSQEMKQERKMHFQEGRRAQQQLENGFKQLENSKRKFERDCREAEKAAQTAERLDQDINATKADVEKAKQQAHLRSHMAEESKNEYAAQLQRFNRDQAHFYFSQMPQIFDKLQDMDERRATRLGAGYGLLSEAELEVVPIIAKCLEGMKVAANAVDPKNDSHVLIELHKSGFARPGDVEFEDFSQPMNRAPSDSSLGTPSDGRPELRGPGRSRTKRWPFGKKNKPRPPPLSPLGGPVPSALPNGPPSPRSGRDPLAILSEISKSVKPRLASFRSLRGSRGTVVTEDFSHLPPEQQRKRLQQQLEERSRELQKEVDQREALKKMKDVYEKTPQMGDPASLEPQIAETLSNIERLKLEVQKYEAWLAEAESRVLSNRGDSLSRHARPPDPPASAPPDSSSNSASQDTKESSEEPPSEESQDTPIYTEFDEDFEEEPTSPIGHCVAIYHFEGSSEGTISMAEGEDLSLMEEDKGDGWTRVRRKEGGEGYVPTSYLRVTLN
Sequence of UniProt P12270 (P12270 whole entry, looked up): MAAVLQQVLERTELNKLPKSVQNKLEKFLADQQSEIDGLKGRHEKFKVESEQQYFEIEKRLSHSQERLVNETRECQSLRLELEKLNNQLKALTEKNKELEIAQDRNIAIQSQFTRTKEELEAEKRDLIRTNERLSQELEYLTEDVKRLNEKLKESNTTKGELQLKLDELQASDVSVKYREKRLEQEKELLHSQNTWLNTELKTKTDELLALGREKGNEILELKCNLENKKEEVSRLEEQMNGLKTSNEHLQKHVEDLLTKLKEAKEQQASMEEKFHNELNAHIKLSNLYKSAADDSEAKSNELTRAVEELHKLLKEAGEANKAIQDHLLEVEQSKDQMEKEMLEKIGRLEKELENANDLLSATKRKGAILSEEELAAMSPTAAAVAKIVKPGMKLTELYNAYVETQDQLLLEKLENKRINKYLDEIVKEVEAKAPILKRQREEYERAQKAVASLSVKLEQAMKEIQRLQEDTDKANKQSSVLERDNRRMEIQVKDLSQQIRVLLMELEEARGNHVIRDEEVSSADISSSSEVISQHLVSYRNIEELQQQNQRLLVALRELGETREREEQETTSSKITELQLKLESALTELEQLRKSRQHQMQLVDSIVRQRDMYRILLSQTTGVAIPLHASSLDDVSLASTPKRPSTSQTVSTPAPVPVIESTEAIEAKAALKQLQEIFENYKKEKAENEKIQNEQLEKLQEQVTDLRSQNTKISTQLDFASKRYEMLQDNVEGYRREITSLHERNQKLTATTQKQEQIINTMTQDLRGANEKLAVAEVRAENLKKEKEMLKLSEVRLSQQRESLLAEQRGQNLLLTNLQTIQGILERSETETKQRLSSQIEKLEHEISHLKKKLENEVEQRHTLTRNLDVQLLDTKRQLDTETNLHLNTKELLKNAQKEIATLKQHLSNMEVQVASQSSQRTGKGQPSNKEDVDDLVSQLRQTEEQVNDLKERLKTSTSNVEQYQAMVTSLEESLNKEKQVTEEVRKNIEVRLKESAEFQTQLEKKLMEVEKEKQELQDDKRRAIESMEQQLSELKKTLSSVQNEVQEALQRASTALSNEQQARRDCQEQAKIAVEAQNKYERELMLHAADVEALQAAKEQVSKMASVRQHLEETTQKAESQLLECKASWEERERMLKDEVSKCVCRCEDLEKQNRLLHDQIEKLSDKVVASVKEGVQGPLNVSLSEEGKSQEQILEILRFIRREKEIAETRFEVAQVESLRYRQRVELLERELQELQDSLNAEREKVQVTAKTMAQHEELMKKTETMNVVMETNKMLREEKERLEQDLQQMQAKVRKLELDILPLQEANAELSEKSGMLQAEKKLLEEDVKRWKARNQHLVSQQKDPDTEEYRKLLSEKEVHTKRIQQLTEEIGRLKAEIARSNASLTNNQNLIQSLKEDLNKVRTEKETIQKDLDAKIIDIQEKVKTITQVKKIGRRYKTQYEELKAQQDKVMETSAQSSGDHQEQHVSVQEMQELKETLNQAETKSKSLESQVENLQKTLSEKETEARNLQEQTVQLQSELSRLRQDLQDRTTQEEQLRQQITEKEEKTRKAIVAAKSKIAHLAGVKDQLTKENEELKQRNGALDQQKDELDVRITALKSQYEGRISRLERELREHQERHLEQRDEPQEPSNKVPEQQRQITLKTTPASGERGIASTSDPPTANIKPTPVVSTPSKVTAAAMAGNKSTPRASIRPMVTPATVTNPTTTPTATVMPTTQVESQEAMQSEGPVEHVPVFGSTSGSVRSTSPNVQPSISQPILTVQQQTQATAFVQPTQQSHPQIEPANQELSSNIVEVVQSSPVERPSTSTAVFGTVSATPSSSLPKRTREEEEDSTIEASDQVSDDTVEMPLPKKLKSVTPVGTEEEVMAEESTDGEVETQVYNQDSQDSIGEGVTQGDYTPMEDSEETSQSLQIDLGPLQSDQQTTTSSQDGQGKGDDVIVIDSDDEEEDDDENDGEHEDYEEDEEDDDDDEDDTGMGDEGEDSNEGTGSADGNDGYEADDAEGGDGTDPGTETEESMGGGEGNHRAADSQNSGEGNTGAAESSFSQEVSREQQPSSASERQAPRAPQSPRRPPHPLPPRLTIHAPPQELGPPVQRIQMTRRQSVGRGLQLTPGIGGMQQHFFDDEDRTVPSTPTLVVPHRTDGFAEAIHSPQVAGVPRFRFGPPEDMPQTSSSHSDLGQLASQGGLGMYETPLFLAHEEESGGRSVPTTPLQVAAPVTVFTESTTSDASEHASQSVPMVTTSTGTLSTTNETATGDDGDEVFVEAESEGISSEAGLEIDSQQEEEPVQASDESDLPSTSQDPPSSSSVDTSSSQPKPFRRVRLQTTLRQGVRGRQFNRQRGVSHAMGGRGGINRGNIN
Sequence of UniProt Q7Z5K2 (Q7Z5K2 whole entry, looked up): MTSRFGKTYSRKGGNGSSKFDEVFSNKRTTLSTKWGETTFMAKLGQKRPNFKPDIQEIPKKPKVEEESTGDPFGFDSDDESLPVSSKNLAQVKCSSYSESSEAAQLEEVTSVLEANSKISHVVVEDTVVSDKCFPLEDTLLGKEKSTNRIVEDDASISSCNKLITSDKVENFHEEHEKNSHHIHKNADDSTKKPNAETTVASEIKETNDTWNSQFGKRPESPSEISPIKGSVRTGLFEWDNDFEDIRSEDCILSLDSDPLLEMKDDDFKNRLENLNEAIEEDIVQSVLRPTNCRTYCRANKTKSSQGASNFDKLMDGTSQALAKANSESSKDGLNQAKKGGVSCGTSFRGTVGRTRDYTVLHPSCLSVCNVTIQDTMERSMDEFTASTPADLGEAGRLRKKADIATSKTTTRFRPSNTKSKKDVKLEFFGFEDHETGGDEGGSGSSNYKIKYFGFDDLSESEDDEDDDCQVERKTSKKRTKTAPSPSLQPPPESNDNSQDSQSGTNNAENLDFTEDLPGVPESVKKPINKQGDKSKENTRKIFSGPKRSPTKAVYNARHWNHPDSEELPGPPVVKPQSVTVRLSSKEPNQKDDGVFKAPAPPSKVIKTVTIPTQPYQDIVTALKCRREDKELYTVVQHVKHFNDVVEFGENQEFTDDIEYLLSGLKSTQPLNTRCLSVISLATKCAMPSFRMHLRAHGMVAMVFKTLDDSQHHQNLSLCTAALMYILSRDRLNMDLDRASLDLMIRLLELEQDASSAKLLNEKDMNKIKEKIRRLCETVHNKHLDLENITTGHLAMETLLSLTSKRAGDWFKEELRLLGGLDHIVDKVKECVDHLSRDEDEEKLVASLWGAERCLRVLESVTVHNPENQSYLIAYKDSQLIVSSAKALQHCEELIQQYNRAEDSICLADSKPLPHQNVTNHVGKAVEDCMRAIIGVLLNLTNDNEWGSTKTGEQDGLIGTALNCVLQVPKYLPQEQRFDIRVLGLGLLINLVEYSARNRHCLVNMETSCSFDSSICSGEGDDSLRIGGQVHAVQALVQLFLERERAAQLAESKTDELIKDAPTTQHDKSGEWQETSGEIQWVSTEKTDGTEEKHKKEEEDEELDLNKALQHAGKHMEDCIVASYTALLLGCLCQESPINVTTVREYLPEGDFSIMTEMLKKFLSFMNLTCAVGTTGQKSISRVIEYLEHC
Sequence of UniProt O43617 (O43617 whole entry, looked up): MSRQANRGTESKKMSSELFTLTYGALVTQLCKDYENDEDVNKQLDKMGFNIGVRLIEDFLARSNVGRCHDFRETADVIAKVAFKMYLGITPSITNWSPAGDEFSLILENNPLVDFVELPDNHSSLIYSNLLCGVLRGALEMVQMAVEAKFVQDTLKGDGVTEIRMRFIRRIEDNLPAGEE

Compound in this assay: c1cn2cc(-c3ccc4cn[nH]c4c3)nc(Nc3ccc(N4CCOCC4)cc3)c2n1 [entospletinib]
The assay is described as follows: log2 fold change, soluble protein after heating vs DMSO (PISA); higher = thermal stabilisation; K562 cells, 10 uM, 30 min; active = over 0.2 and 3.5 SD of the protein, either way, in both replicates (recomputed). The gist of the method:
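Soluble protein was defined as the supernatant after 21,000xg for 90 min. It came from K562 cells at 2×10^6 cells/mL given 10 μM compound for 30 min, heated in aliquots for 3 min across 48°C-58°C, pooled, and extracted in PBS with 0.5% NP-40 at 4°C, and was quantified by TMTpro 16plex LC-MS/MS with equalised channel sums. Thermal stability against control samples, from duplicates, is reported as log2 fold change.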
In the case of TOE1 (UniProt Q96GM8), the log2 fold change was 0.058.

TXNIP (UniProt Q9H3M7): the log2 fold change was -0.146.

For the target UBE4A isoform 2 (UniProt Q14139), the log2 fold change was -0.043.

As for UBIAD1 (UniProt Q9Y5Z9), the log2 fold change was -0.013.

With USP48 (UniProt Q86UV5), the log2 fold change is -0.055.

For TSEN2 (UniProt Q8NCE0), the log2 fold change is -0.041.

VPS18 (UniProt Q9P253): the log2 fold change was -0.07.

Turning to WDHD1 (UniProt O75717), the log2 fold change was -0.019.

Turning to XPO5 (UniProt Q9HAV4), the log2 fold change was 0.001.

With TXNL4B (UniProt Q9NX01), the log2 fold change is 0.002.

Take U2AF2 (UniProt P26368): the log2 fold change was 0.107.

For UBE3D (UniProt Q7Z6J8), the log2 fold change is 0.091.

On to VPS8 (UniProt Q8N3P4), for which the log2 fold change is 0.034.

UBE2J1 (UniProt Q9Y385): the log2 fold change was 0.

With UBAP2L isoform 5 (UniProt Q14157), the log2 fold change was -0.007.

Turning to TTI1 (UniProt O43156), the log2 fold change is 0.1.

On to UFL1 (UniProt O94874), for which the log2 fold change was -0.025.

As for UHRF1BP1 (UniProt Q6BDS2), the log2 fold change is 0.015.

On to WAPL isoform 3 (UniProt Q7Z5K2), for which the log2 fold change was -0.037.

On to VPS72 isoform 2 (UniProt Q15906), for which the log2 fold change is 0.112.

As to VRK2 (UniProt Q86Y07), the log2 fold change was -0.078.

Turning to TTC38 (UniProt Q5R3I4), the log2 fold change is -0.114.

Regarding VPS51 (UniProt Q9UID3), the log2 fold change was 0.007.

Take USP14 (UniProt P54578): the log2 fold change was -0.03.

Take TMEM41A (UniProt Q96HV5): the log2 fold change was 0.042.

For TRIP10 (UniProt Q15642), the log2 fold change was 0.061.

VKORC1 (UniProt Q9BQB6): the log2 fold change was 0.006.

In the case of TP53BP1 isoform 2 (UniProt Q12888), the log2 fold change is 0.087.

Take TSFM (UniProt P43897): the log2 fold change is -0.191.

TRAPPC3 (UniProt O43617): the log2 fold change was -0.013.

For the target TTC4 (UniProt O95801), the log2 fold change was -0.002.

As to UBE4B isoform 4 (UniProt O95155), the log2 fold change was -0.03.

Turning to TMEM184C (UniProt Q9NVA4), the log2 fold change was 0.041.

Consider VPS13B (UniProt Q7Z7G8), for which the log2 fold change was 0.053.

Turning to XPO1 (UniProt O14980), the log2 fold change was -0.016.

For UBXN10 (UniProt Q96LJ8), the log2 fold change was 0.013.

With XPNPEP3 (UniProt Q9NQH7), the log2 fold change is -0.025.

UBR2 (UniProt Q8IWV8): the log2 fold change was 0.029.

Take TPR (UniProt P12270): the log2 fold change is 0.067.

For the target TRMT10C (UniProt Q7L0Y3), the log2 fold change is -0.043.

Values taken from the supplement of paper PMC10849652.
